Data taken from PubChem BioAssay (NCATS).
Records with an inconclusive call do not appear. Values without a mark were called inactive. The source made the active and inactive calls. The call rests on the fitted dose curve.
Potency means the concentration at half of the fitted maximal effect.

Experiment: S16 Schwann cell PMP22 intronic element beta-lactamase assay (AID 624044); further: nearly all actives have a fitted effect of over 15% in size
Conditions: S16 rat Schwann cells, PMP22 element beta-lactamase FRET, 24 h; ratio activity, negative = inhibition: at 38.3 µM (top of the series) unless noted
Description: Description: Charcot-Marie-Tooth-Association [CMTA] National Center for Advancing Translational Sciences [NCATS] Charcot-Marie-Tooth (CMT) disease was first characterized by Jean-Martin Charcot and Pierre Marie in France and, independently, by Howard Henry Tooth in England in 1886. CMT is one of the most common inherited neurological diseases, affecting approximately 1 in 2,500 Americans. […] The most prevalent type of CMT is known as CMT1A and caused by a duplication of the PMP22 gene which leads to over-expression of this protein. PMP22 is a glycosylated intrinsic membrane protein accounting for 2-5% of the myelin protein content, and its over-expression results in demyelination and subsequently axonal loss. A pair of cellular transcription-based assays was developed in the S16 rat Schwann cell lines (Hai, M., et al., 2002) stably transfected with orthogonal reporters - firefly luciferase (Fluc) and beta-lactamase (beta-Lac) - whose expression is driven by an intronic regulatory element of the PMP22 gene (Jones, E.A., et al., 2011) to recapitulate endogenous expression of PMP22. The current assay employs Blac as a reporter of PMP22 expression. A comprehensive library of approved drugs, the NCGC Pharmaceutical Collection (Huang, R., et al., 2011), was screened in the cross-validating platform of the orthogonal reporter assays to identify drug modulators inhibitory towards PMP22 expression. A set of counter-screens was devised to address non-specific activity of the library. An ATP-dependent CellTiter-Glo assay (developed by Promega Corp) was utilized to control cell viability. In addition, biochemical Fluc enzyme assay was performed to assess direct inhibition of the Fluc enzymatic activity. References Hai, M., Muja, N., DeVries, G.H., Quarles, R.H. and Patel, P.I. Comparative analysis of Schwann cell lines as model systems for myelin gene transcription studies. J Neurosci Res, 2002. 69(4): pp 497-508 Huang, R., Southall, N., Wang, Y., Yasgar A., Shinn P., Jadhav, A. , Nguyen, D.-T. and Austin, C.P., The NCGC pharmaceutical collection: a comprehensive resource of clinically approved drugs enabling repurposing and chemical genomics. Sci Transl Med, 2011. 3(80): p. 80ps16.
S16 Schwann cell PMP22 intronic element beta-lactamase assay The beta-Lac-expressing S16 cells were seeded in black clear-bottom 1536 well plates at between 500-750 cells/6uL in DMEM medium containing 10% FBS, w/o phenol red. After overnight incubation at 37 degree Celsius/5% C02, 23 nL of compounds or DMSO were delivered to each well using a pin tool, followed by 24h-incubation at 37 degree Celsius/5% C02. Then one microl of LiveBLAzer FRET B/G detection mix (Invitrogen) was added to each well. An EnVision plate reader (PerkinElmer) was used to detect the dual beta-Lac output composed of fluorescence at 460nm for beta-Lac expression and FRET at 535nm for cell viability. The % signal at 535 nm was scaled to a full range of DMSO and zero and then normalized using the maximum response observed in the screen as 100% activity. The % signal at 460nm was normalized to the average readings of potassium clavulanate (a positive control) - treated cells relative to DMSO-treated cells (0% Activity). The concentration-effect curves were then classified based on curve quality (r2), response magnitude and degree of measured activity.
For `NCCO/C=C/[C@H](N)C(=O)O`, the ratio activity, negative = inhibition was 0.236%.
For `O=C1CCC(c2ccccc2)(C2CCN(Cc3ccccc3)CC2)C(=O)N1` (stereo not given), the ratio activity, negative = inhibition was 1.84%.
In the case of `CC(C)(Oc1ccc(C2CCCc3ccccc32)cc1)C(=O)O` (stereo not given), the ratio activity, negative = inhibition is reported as -0.979%.
Compound `NCC[C@H](O)C(=O)N[C@@H]1C[C@H](N)[C@@H](O[C@H]2O[C@H](CN)[C@@H](O)[C@H](O)[C@H]2O)[C@H](O)[C@H]1O[C@H]1O[C@H](CO)[C@@H](O)[C@H](N)[C@H]1O` has a ratio activity, negative = inhibition of -4.63%.
`Cc1cc(-c2ccc(N=Nc3c(S(=O)(=O)O)cc4cc(S(=O)(=O)O)cc(N)c4c3O)c(C)c2)ccc1N=Nc1c(S(=O)(=O)O)cc2cc(S(=O)(=O)O)cc(N)c2c1O` showed a ratio activity, negative = inhibition of 8.59%.
`CCCCCc1ccc(C)cc1O` showed a ratio activity, negative = inhibition of 4.39%.
Work on `CN1C(=O)C[C@@H](C(=O)N[C@@H](Cc2cnc[nH]2)C(=O)N2CCC[C@H]2C(N)=O)NC1=O` yielded a ratio activity, negative = inhibition of -0.824%.
`OC1OC[C@@H](O)[C@H](O)[C@@H]1O` (stereo not given in full) showed a ratio activity, negative = inhibition of 0.472%.
`CCc1ncnc2cc(OC)c(OC)cc12` gave a ratio activity, negative = inhibition of -3.22%.
For `Cc1cc2nc3c(=O)[nH]c(=O)nc-3n(C[C@H](O)[C@H](O)[C@H](O)COP(=O)(O)OP(=O)(O)OC[C@H]3O[C@@H](n4cnc5c(N)ncnc54)[C@H](O)[C@@H]3O)c2cc1C`, the ratio activity, negative = inhibition was -42.7%.
`Nc1ncnc2c1ncn2CCOCP(=O)(O)O` gave a ratio activity, negative = inhibition of 0.57%.
Compound `CCCCC(CC)CCC(CC(C)C)OS(=O)(=O)O` (stereo not given) has a ratio activity, negative = inhibition of 0%.
`CC(=O)Oc1cccc(C(=O)O)c1OC(C)=O` gave a ratio activity, negative = inhibition of 10.8%.
`FC(F)(F)COCC(F)(F)F` showed a ratio activity, negative = inhibition of -0.887%.
`CC(C)c1nc(N(C)S(C)(=O)=O)nc(-c2ccc(F)cc2)c1/C=C/C(O)CC(O)CC(=O)O` (stereo not given) gave a ratio activity, negative = inhibition of 3.3%.
In the case of `CCSc1ccc2c(c1)N(CCCN1CCN(C)CC1)c1ccccc1S2`, the ratio activity, negative = inhibition is reported as 0.419% [at 17.1 µM].
Work on `OCc1ccccc1` yielded a ratio activity, negative = inhibition of -1.75%.
`O=C(O)CCC(=O)c1ccc(-c2ccccc2)cc1` showed a ratio activity, negative = inhibition of 0.885% [at 17.1 µM].
Compound `O=C(O)CCC/C=C\C[C@@H]1[C@@H](/C=C/[C@@H](O)COc2cccc(C(F)(F)F)c2)[C@H](O)C[C@@H]1O` has a ratio activity, negative = inhibition of 4.13%.
`[O-][N+](=Nc1ccccc1)c1ccccc1` showed a ratio activity, negative = inhibition of 3.38%.
In the case of `CN1CCc2c(c3ccccc3n2Cc2ccccc2)C1`, the ratio activity, negative = inhibition is reported as -4.6% [at 17.1 µM].
`C[C@H](N)C(=O)N[C@@H](C)P(=O)(O)O` gave a ratio activity, negative = inhibition of 4.18%.
Compound `NC(=O)CC[C@@H]1NC(=O)[C@H](Cc2ccccc2)NC(=O)[C@H](Cc2ccc(O)cc2)NC(=O)[C@@H](N)CSSC[C@@H](C(=O)N2CCC[C@H]2C(=O)N[C@@H](CCCN=C(N)N)C(=O)NCC(N)=O)NC(=O)[C@H](CC(N)=O)NC1=O` has a ratio activity, negative = inhibition of -1.23%.
With `NC(=S)N=Nc1ccc(NN=C(N)N)cc1` the ratio activity, negative = inhibition was -3.68%.
`COc1ccc(/C=N/NC(=O)c2ccncc2)c(C(=O)O)c1OC` showed a ratio activity, negative = inhibition of 4.12%.
In the case of `CS(=O)(=O)c1ccc([C@@H](O)[C@@H](COC(=O)CN)NC(=O)C(Cl)Cl)cc1`, the ratio activity, negative = inhibition is reported as 3.99%.
With `NC(=S)NS(=O)(=O)c1ccc(N)cc1` the ratio activity, negative = inhibition was -12.7% (active).
In the case of `CC(=O)Nc1ccc(OC(C)=O)cc1`, the ratio activity, negative = inhibition is reported as -15.5%.
With `Cc1nc(NS(=O)(=O)c2ccc(N)cc2)nc(C)c1Br` the ratio activity, negative = inhibition was 0.0634%.
For `CC(=O)Nc1ccc(NC(=S)NC(=O)c2ccc(C(C)(C)C)cc2)cc1`, the Potency was 7.94 µM (active).
Compound `O=C(CCCCCCCCCCCCC1CCCC1)Nc1ccc(S(=O)(=O)c2ccc(NC(=O)CCCCCCCCCCCCC3CCCC3)cc2)cc1` has a ratio activity, negative = inhibition of 4.78%.
Compound `CC[C@H]1OC(=O)[C@H](C)[C@@H](O[C@H]2C[C@@](C)(OC)[C@@H](O)[C@H](C)O2)[C@H](C)[C@@H](O[C@@H]2O[C@H](C)C[C@H](N(C)C)[C@H]2O)[C@](C)(O)C[C@@H](C)CN(C)[C@H](C)[C@@H](O)[C@]1(C)O` has a ratio activity, negative = inhibition of -5.31%.
With `c1ccc2c(c1)OCC(CN1CCCCC1)O2` (stereo not given) the ratio activity, negative = inhibition was 1.83%.
Work on `O=C(O)c1cc(N=Nc2ccc(O)c(C(=O)O)c2)ccc1O` yielded a ratio activity, negative = inhibition of -0.669%.
Work on `OCCCNc1ccccc1` yielded a ratio activity, negative = inhibition of 0.736%.
In the case of `CCCCCCCCCCCC(=O)N(CCO)CCO`, the ratio activity, negative = inhibition is reported as 0%.
Work on `NC(=O)C1c2ccccc2CCc2ccccc21` yielded a ratio activity, negative = inhibition of -1.01%.
Work on `CCCC(CCC)C(=O)OC1C[C@H]2CC[C@@H](C1)[N+]2(C)C` (stereo not given in full) yielded a ratio activity, negative = inhibition of 6.3%.
In the case of `C=CC(C)(O)CC/C=C(\C)CCC=C(C)C` (stereo not given), the ratio activity, negative = inhibition is reported as -13.1% (active).
Compound `NC(N)=NCC1COc2ccccc2O1` (stereo not given) has a ratio activity, negative = inhibition of 2.65%.
